Reference: PubChem BioAssay
Activity calls are given as the source filed them. Unless noted, how the calls were made is not given here.

What was measured:
[1] = resazurin metabolic signal in HepG2 cells – cell-based, resazurin fluorescence, 24 h, PK04 Diversity Set, profiling panel (AID 1172); details: HepG2 viability, higher = more signal
[2] = budding yeast growth changes without added modifier – OD600, strain BY4716, 24 h, basal condition, primary screen (AID 1173); details: S. cerevisiae BY4716 growth, OD600, 24 h; higher = more signal, called active from +8 up or from −8 down
[3] = viability profiling in MM1S myeloma cells – cell-based, resazurin fluorescence, basal, 24 h, PK04 Diversity Set, profiling panel (AID 1174); details: higher = more signal, called active from +8 up or from −8 down;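 further: MM1S multiple myeloma cell line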
[4] = molecular target: Dihydroorotate dehydrogenase (quinone), mitochondrial (Plasmodium falciparum (isolate 3D7)) (UniProt Q08210); experiment: inhibition of P. falciparum DHODH – biochemical, C-terminal His tag, absorbance 600 nm, primary screen (AID 1175); details: PfDHODH enzyme, DCIP absorbance 600 nm; higher = more signal, called active from +8 up or from −8 down;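 further: recombinant parasite enzyme with a five histidine tag at its C terminus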
Sequence of Dihydroorotate dehydrogenase (quinone), mitochondrial (Plasmodium falciparum (isolate 3D7)) (Q08210 whole entry, looked up): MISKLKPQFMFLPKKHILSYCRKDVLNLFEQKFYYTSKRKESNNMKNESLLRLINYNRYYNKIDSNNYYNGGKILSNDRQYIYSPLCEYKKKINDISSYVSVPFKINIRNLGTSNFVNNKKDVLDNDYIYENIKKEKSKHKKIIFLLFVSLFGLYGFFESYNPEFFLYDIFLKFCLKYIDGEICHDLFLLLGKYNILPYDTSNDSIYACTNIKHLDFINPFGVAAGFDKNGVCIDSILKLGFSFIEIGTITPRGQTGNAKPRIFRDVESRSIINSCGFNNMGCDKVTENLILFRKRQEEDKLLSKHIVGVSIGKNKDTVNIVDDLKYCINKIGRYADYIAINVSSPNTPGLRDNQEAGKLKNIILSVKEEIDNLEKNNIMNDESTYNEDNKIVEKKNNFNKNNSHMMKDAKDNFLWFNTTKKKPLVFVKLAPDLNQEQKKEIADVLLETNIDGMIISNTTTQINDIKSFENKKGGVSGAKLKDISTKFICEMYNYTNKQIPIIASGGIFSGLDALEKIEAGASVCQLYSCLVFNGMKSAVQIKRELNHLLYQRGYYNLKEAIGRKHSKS

[5] = inhibition of PAO1 biofilm formation – strain PAO1, LB-PBS medium, absorbance 600 nm, primary screen (AID 1176); details: P. aeruginosa PAO1 growth/biofilm, A600, 12 h; higher = more signal
[6] = growth modulation of vineyard yeast isolate – strain RM11-1a, OD600, basal, 24 h, primary screen (AID 1177);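 further: cultures grown under basal conditions with no added stressor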; details: S. cerevisiae RM11-1a growth, OD600, 24 h; higher = more signal, called active from +8 up or from −8 down
[7] = growth of efflux-deficient E. coli DRC39 – strain DRC39, OD650, 24 h, E. coli filamentation inducers, primary screen (AID 1178);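 further: growth measured as culture turbidity by optical density at 650 nm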; details: E. coli DRC39 acrAB, higher = more signal, called active from +8 up or from −8 down
[8] = growth of efflux-deficient E. coli DRC39 – strain DRC39, OD650, 48 h, E. coli filamentation inducers, primary screen (AID 1179);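 further: screen aims at cell division blockers that make cells filament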; details: E. coli DRC39 delta-acrAB growth, higher = more signal, called active from +8 up or from −8 down
[9] = viability profiling in RPMI8226 myeloma cells – cell-based, resazurin fluorescence, basal, 24 h, PK04 Diversity Set, profiling panel (AID 1180); details: higher = more signal;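 further: RPMI8826 multiple myeloma cell line at 5000 cells per well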
[10] = molecular target: E3 ubiquitin-protein ligase XIAP (Homo sapiens) (UniProt P98170); experiment: small molecules binding XIAP protein – biophysical, small-molecule microarray, fluorescence 635 nm, primary screen (AID 1181); details: higher = more signal;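 further: score merges 667 nm emission and signal to noise over triplicate slides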
Sequence of E3 ubiquitin-protein ligase XIAP (Homo sapiens) (P98170 whole entry, looked up, the tested form may be a part): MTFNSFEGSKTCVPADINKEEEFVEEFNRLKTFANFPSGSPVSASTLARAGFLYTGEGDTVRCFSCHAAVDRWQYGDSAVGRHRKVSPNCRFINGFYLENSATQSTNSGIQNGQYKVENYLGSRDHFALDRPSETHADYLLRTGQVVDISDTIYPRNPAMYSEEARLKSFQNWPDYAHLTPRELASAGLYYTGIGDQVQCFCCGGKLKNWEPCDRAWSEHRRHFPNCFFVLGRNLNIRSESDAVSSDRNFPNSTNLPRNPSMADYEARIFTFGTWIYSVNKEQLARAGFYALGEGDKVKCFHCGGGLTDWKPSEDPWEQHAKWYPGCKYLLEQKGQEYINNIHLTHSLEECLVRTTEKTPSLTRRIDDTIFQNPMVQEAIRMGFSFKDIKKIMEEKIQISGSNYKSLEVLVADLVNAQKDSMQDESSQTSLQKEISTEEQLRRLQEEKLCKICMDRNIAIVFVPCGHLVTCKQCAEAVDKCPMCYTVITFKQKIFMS

[11] = tested on: XIP peptide (Xip251-270) binding; experiment: XIP fragment 251-270 binding compounds – biochemical, small-molecule microarray, fluorescence 635/667 nm, 0.1 µg/mL protein, primary screen (AID 1182); details: fluorescent protein binding, 635 nm, higher = more signal, called active from +8 up or from −8 down
XIP peptide (Xip251-270) = experiment: compounds binding XIP fragment 251-270 – biochemical, small-molecule microarray, fluorescence 635/667 nm, 0.5 µg/mL protein, primary screen (AID 1183); details: fluorescence 635 nm, higher = more signal
[12] = blood-stage malaria parasite viability loss – strain 3D7, DAPI fluorescence, 100 nL, primary screen (AID 1184);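 further: parasites grown inside human red blood cells in medium with human serum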; details: P. falciparum 3D7 growth, 3 d, higher = more signal
[13] = molecular target: Homeobox protein Hox-A13 (Mus musculus) (UniProt Q62424); experiment: disruptors of Hoxa13 oligonucleotide interaction – biochemical, fluorescence polarization, labeled oligonucleotide, primary screen (AID 1185); details: Hoxa13:DNA binding, 15 min, higher = more signal, called active from +8 up or from −8 down
Sequence of Homeobox protein Hox-A13 (Mus musculus) (Q62424 whole entry, looked up): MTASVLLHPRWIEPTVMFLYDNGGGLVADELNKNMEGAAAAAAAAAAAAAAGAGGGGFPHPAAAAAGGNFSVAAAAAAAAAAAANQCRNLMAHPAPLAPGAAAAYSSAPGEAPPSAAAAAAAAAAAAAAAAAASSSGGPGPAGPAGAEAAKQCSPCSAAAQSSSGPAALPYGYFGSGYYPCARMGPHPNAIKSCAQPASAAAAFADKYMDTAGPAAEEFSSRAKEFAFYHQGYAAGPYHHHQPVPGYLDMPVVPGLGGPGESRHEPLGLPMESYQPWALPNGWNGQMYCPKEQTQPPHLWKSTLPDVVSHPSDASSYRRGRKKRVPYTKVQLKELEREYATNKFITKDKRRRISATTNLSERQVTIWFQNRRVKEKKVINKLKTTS

[14] = blockers of DNA damage checkpoint Chk1 activation – imaging, HeLa, hydroxyurea, phospho-Chk1 antibody, percent positive cells, primary screen (AID 1186); details: hydroxyurea-induced phospho-Chk1 immunofluorescence imaging, higher = more signal
[15] = blockers of DNA damage checkpoint Chk1 activation – imaging, HeLa, hydroxyurea, phospho-Chk1 nuclear intensity, primary screen (AID 1187); details: hydroxyurea-induced phospho-Chk1 immunofluorescence imaging, higher = more signal

In the case of `O[C@@H](Cc1ccccc1)[C@@H](/C=C/C1CC1)N(CC#Cc1ccccc1)Cc1cccc(Cl)c1`, the z-score [1] is reported as 2.5, the z-score [2] is reported as 0.465 (inactive) and the z-score [3] is reported as 1.61 (inactive). The composite z-score [4] was -0.312 (inactive), the z-score [5] was -0.131 (inactive) and the z-score [6] was 0.438 (inactive). The z-score [7] was 0.839 (inactive), the z-score [8] was 1.01 (inactive) and the z-score [9] was 2.06. For the same compound, the composite z-score [10] was -0.0931, the composite z-score [11] was -0.16 (inactive) and the composite z-score (XIP peptide (Xip251-270)) was -0.646. The z-score [12] was -1.27, the z-score [13] was 0.493 (inactive) and the z-score [14] was 0.0959 (inactive). The z-score [15] was 0.043 (inactive).

In the case of `COC(=O)C(CC#Cc1ccc2c(c1)[C@]1(C(=O)N2)[C@H](C(=O)N2CCN(c3ncccn3)CC2)[C@H]2C(=O)O[C@H](c3ccccc3)[C@H](c3ccccc3)N2[C@@H]1c1ccc(OCCO)cc1)C(=O)OC`, the z-score [1] is reported as -0.589, the z-score [2] is reported as 1.78 (inactive) and the z-score [3] is reported as -1.45 (inactive). The composite z-score [4] was -8.4 (active), the z-score [5] was 3.59 (inactive) and the z-score [6] was 3.84 (inactive). For the same compound, the z-score [7] was 0.475 (inactive), the z-score [8] was 1.05 (inactive) and the z-score [9] was -0.126. The composite z-score [10] was -0.039, the composite z-score [11] was 1.22 (inactive) and the composite z-score (XIP peptide (Xip251-270)) was 0.809. The z-score [12] was -1.97, the z-score [13] was 1.63 (inactive) and the z-score [14] was -0.162 (inactive). For the same compound, the z-score [15] was -0.285 (inactive).

With `O=C(CS)NCCCCCNC(=O)[C@@H]1C[C@@H]2C(=O)N3CCC[C@H]3C(=O)N2[C@@H]1c1cccc(OCCO)c1` the z-score [1] was -0.514, the z-score [2] was 0.196 (inactive) and the z-score [3] was -0.374 (inactive). For the same compound, the composite z-score [4] was -1.8 (inactive), the z-score [5] was 0.711 (inactive) and the z-score [6] was 0.119 (inactive). For the same compound, the z-score [7] was -0.277 (inactive), the z-score [8] was -0.141 (inactive) and the z-score [9] was -0.664. The composite z-score [10] was 0.122, the composite z-score [11] was 2.29 (inactive) and the composite z-score (XIP peptide (Xip251-270)) was 0.839. The z-score [12] was 1.05, the z-score [13] was -3.61 (inactive) and the z-score [14] was 1.25 (inactive). The z-score [15] was 0.575 (inactive).

With `C=CCC(OC(C)=O)[C@@H]1[C@@H](N(Cc2cccc3ccccc23)C(=O)c2cccc3ccccc23)c2cc(OCCCO)ccc2N1C(=O)c1ccc(-c2ccccc2)cc1` (some centres undefined) the z-score [1] was -0.333, the z-score [2] was 0.134 (inactive) and the z-score [3] was -1 (inactive). For the same compound, the composite z-score [4] was 0.136 (inactive), the z-score [5] was -0.309 (inactive) and the z-score [6] was -0.56 (inactive). For the same compound, the z-score [7] was 0.161 (inactive), the z-score [8] was -0.123 (inactive) and the z-score [9] was -0.569. For the same compound, the composite z-score [10] was -0.232, the composite z-score [11] was 0.71 (inactive) and the composite z-score (XIP peptide (Xip251-270)) was 0.686. For the same compound, the z-score [12] was -2.37, the z-score [13] was -1.52 (inactive) and the z-score [14] was 0.305 (inactive). For the same compound, the z-score [15] was 0.466 (inactive).

With `CCCCN1CC=CC23O[C@@H]4/C=C\CCC(C)OC(=O)C4[C@H]2C(=O)N(C(CO)C(C)C)[C@@H]3C1=O` (some centres undefined) the z-score [1] was 0.229, the z-score [2] was 0.844 (inactive) and the z-score [3] was 0.382 (inactive). The composite z-score [4] was -1.29 (inactive), the z-score [5] was 0.991 (inactive) and the z-score [6] was 0.164 (inactive). The z-score [7] was 0.375 (inactive), the z-score [8] was 0.156 (inactive) and the z-score [9] was -0.0048. For the same compound, the composite z-score [10] was 0.48, the composite z-score [11] was 0.743 (inactive) and the composite z-score (XIP peptide (Xip251-270)) was 0.844. For the same compound, the z-score [12] was -0.36, the z-score [13] was -5.09 (inactive) and the z-score [14] was -0.428 (inactive). For the same compound, the z-score [15] was -0.543 (inactive).

In the case of `C=CC1c2cc(O)c(OC)cc2CCN1Cc1cc2c(cc1Br)OCO2` (centres undefined), the z-score [1] is reported as -1.95, the z-score [2] is reported as -12.5 (active) and the z-score [3] is reported as -2.21 (inactive). For the same compound, the composite z-score [4] was -7.6 (inactive), the z-score [5] was -0.0065 (inactive) and the z-score [6] was -2.09 (inactive). The z-score [7] was -0.929 (inactive), the z-score [8] was -1.69 (inactive) and the z-score [9] was -2.82. For the same compound, the composite z-score [10] was -0.0525, the composite z-score [11] was 1.31 (inactive) and the composite z-score (XIP peptide (Xip251-270)) was 0.962. The z-score [12] was -2.14, the z-score [13] was -5.73 (inactive) and the z-score [14] was -0.103 (inactive). The z-score [15] was -0.0965 (inactive).

With `C=CCN1Cc2ccccc2[C@H]2OC(c3ccc(OCCCO)cc3)=N[C@@]2(CC=C)C1=O` the z-score [1] was -0.594, the z-score [2] was -0.926 (inactive) and the z-score [3] was -1.72 (inactive). The composite z-score [4] was -0.116 (inactive), the z-score [5] was 0.507 (inactive) and the z-score [6] was 1.18 (inactive). For the same compound, the z-score [7] was 0.36 (inactive), the z-score [8] was 1.09 (inactive) and the z-score [9] was -1.8. For the same compound, the composite z-score [10] was 0.069, the composite z-score [11] was 0.808 (inactive) and the composite z-score (XIP peptide (Xip251-270)) was 0.746. The z-score [12] was -2.15, the z-score [13] was -3.06 (inactive) and the z-score [14] was -0.39 (inactive). The z-score [15] was -0.0236 (inactive).

In the case of `O=C1C=C(c2ccccc2)C(=O)c2ccc([C@H]3Oc4ccccc4S(=O)(=O)N4CCC[C@@H]34)cc21`, the z-score [1] is reported as -0.337, the z-score [2] is reported as -18.1 (active) and the z-score [3] is reported as -8.07 (active). The composite z-score [4] was -5.82 (inactive), the z-score [5] was 0.649 (inactive) and the z-score [6] was -0.801 (inactive). The z-score [7] was 1.81 (inactive), the z-score [8] was 0.587 (inactive) and the z-score [9] was -5.86. The composite z-score [10] was -0.31, the composite z-score [11] was -0.668 (inactive) and the composite z-score (XIP peptide (Xip251-270)) was 0.468. The z-score [12] was -3.17, the z-score [13] was -3.05 (inactive) and the z-score [14] was 0.808 (inactive). The z-score [15] was 0.885 (inactive).

In the case of `Cc1ccc(S[C@]2(C(=O)O)CC(=O)N(C3Cc4ccccc4C3)[C@@H]2c2ccc(CO)cc2)cc1`, the z-score [1] is reported as -0.684, the z-score [2] is reported as -0.528 (inactive) and the z-score [3] is reported as -0.444 (inactive). For the same compound, the composite z-score [4] was -1.03 (inactive), the z-score [5] was 1.15 (inactive) and the z-score [6] was -0.157 (inactive). For the same compound, the z-score [7] was -0.185 (inactive), the z-score [8] was -0.108 (inactive) and the z-score [9] was -0.396. For the same compound, the composite z-score [10] was -0.205, the composite z-score [11] was 1.36 (inactive) and the composite z-score (XIP peptide (Xip251-270)) was -0.669. The z-score [12] was 1.58, the z-score [13] was -3.97 (inactive) and the z-score [14] was 0.172 (inactive). The z-score [15] was 0.129 (inactive).
